# In PubChem BioAssay (NCI):
# “And” between values parts separate entries of the source, which are not always exact repeats. Identical values can stand only once. This is part of a sample that, as a whole, favours compounds with a hit. Of some 83,000 tested, about 20% had one in any assay.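 Compound tested at a single concentration for 48 hours in 96-well plates; a percent growth value below 10 was scored as active.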 The source made the active and inactive calls.
# Tested on: HL-60(TB) leukemia
# Assay: NCI-60 one-dose screen, 48 h (100 = growth as untreated, 0 = no growth, -100 = all killed)
# Settings: 10 µM unless noted
row,SMILES,growth
1,CN(Cc1cc(Cl)cc(Cl)c1O)Cc1cc(Cl)cc(Cl)c1O,53.1% (inactive)
2,Cc1ccc(C(=O)Nc2ccccc2C(=O)N/N=C(\c2ccccc2)c2ccccn2)cc1,2.36% (active)
3,COc1ccc(-c2nc(SCC(=O)Nc3nc(-c4ccccc4)cs3)[nH]c(=O)c2C#N)cc1,92% (inactive)
4,O=C1/C(=C\c2ccc3nccnc3c2)SC(=S)N1CCc1ccc(O)cc1,75.6% (inactive)
5,CC12CCC(C(=O)CC1=O)C2(C)C (stereo not given),71.5% (inactive) and 93.6% (inactive)
6,O=C1c2ccc3c4c5ccc(c24)C(=O)N1CCCOCCCCOCCCNCc1ccc(cc1)CNCCCOCCCCOCCCN(C3=O)C5=O,-61.1% (active)
7,COc1cc(-c2cc(-c3cccs3)c(C#N)c(N3CCOCC3)n2)cc(OC)c1OC,58.9% (inactive)
8,COc1cc(NC(C)CCCNC(C)C)c2ncccc2c1OC (stereo not given),10.6% (inactive)
9,NC1(c2ccc(-c3nc4ccn5c(=O)[nH]nc5c4cc3-c3ccccc3)cc2)CCC1,50.1% (inactive)
10,Cc1sc(N=Nc2ccc(N(C)C)cc2)[n+]([O-])c1C,92.7% (inactive)
11,O=c1[nH]c2ccccc2cc1-c1nc2ccc(Cl)cc2[nH]1,-26.1% (active)
12,O=C(CSc1nc2ccc([N+](=O)[O-])cc2[nH]1)Nc1ccc(F)c(Cl)c1,10.7% (inactive)
13,COc1ccc([N+](=O)[O-])c(C(=O)O)c1,111% (inactive)
14,Cc1ccc(-c2noc(CC(=O)c3ccc([N+](=O)[O-])cc3)n2)cc1,65.2% (inactive)
15,OC(c1ccccn1)C(O)c1ccccn1 (stereo not given),97.3% (inactive)
16,Cc1ccccc1NC(=O)N/C(N)=N/c1nc(C)c(C)s1,-2.57% (active)
17,COc1cc(C(=O)NNC(=O)c2ccc(NC(=O)CCl)cc2)cc(OC)c1OC,77.9% (inactive)
18,O=c1cc(-c2ccccc2)oc2c(O)c(O)ccc12,59.4% (inactive)
19,Cc1cc(C)c(N2C(=O)CC(Sc3ccccc3N)C2=O)c(C)c1 (stereo not given),68.8% (inactive)
20,CCOc1ccc(/C=N\N2CCCCCC2)cc1OCC,92.7% (inactive)

row,SMILES,growth
1,COc1ccc(N)c2c1C(=O)c1ccccc1C2=O,45.8% (inactive)
2,COc1ccc(/C=C2\COc3ccc(O)c(O)c3C2=O)cc1,-5.92% (active)
3,COc1ccc2c(c1)C(=O)/C(=C/c1cccc(OCC(=O)Nc3nc(C)c(C)s3)c1)O2,-79.3% (active)
4,O=Nc1c(O)ccc2ccccc12,-26.3% (active) and 74% (inactive)
5,CCCNC(=O)Nc1ccc2cc3ccc(NC(=O)NCCC)cc3nc2c1,74.9% (inactive)
6,Cc1cc(C)c2c(c1)N(C)c1ncnc(-n3cnc4cc(C)ccc43)c1CC2C (stereo not given),11.1% (inactive)
7,CC(=O)C(CO)C(=O)Nc1ccccc1 (stereo not given),100% (inactive)
8,Oc1c(Br)cc(Br)c2ccc(Cn3cc(-c4ccccc4C(F)(F)F)nn3)nc12,0.588% (active)
9,NC1CCC(Nc2nc(NCc3ccc(-c4cccs4)nc3)c3ncn(C4CCCC4)c3n2)CC1 (stereo not given),-29.7% (active)
10,O=C1Nc2ccccc2/C1=C\c1nc(C2CCN(S(=O)(=O)c3ccc(F)cc3)CC2)n2ccccc12,92.3% (inactive)
11,CSc1oc(C)nc1[P+](c1ccccc1)(c1ccccc1)c1ccccc1,46.5% (inactive)
12,COc1ccc(C2=C(c3cn(C)c4ccccc34)C(=O)OC2)cc1OC,7.26% (active)
13,Cc1ccc2nc3c(n2c1)C(=O)C(=O)c1ccccc1-3,-59.1% (active)
14,O/N=C/c1ccc(O)cc1O,96.9% (inactive)
15,O=C(NC(=S)Nc1ccc(-c2nc3ccccc3[nH]2)cc1)c1ccc2ccccc2c1,40.7% (inactive)
16,CCCCN1C(=O)c2cccc3c(-c4ccc5c(c4)ncn5C4CCCCC4)ccc(c23)C1=O,99.7% (inactive)
17,O=C(Nc1ccc(Cl)cc1)c1cc2ccccc2cc1O,-8.5% (active) and -29.4% (active)
18,CCN(Cc1ccc(CN(CC)C(=O)C(Br)Br)cc1)C(=O)C(Br)Br,13.1% (inactive)
19,CC(C)(O)Cn1cc(-c2ccc3nc(OC4CC4)ccc3c2)c2c(N)ncnc21,97.3% (inactive) and 76.7% (inactive)
20,Cc1cc(=O)[nH]c(N=Nc2c(O)[nH]c3ccccc23)n1,79.8% (inactive)
